Results taken from PubChem BioAssay (NCI).
The panel holds about 79,000 compounds, 15% with a hit somewhere; the sample as a whole holds those more often. Calls of active or inactive are those of the source. Cut-off read from the data, not from the text of the source: active = growth inhibition above about 70%; inactive = the rest.

Columns and labels:
[1] = NCI Yeast Anticancer Drug Screen. Data for the rad52 strain (AID 147);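 note: 0% = growth of vehicle-treated control cultures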; conditions: S. cerevisiae rad52 mutant growth inhibition, active compounds read high
In short: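 Inhibition of yeast growth, referenced to vehicle controls, was the measured output for a strain with defective DNA damage repair.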

[2] = NCI Yeast Anticancer Drug Screen. Data for the rad50EPP+ strain (AID 151);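 note: 0% = growth of vehicle-treated control cultures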; conditions: S. cerevisiae rad50 mutant strain, active compounds read high
In short: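 Genetically defined yeast (rad50EPP+, DNA damage repair alteration) is grown with compound, and inhibition of growth is expressed relative to vehicle-treated controls.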

[3] = NCI Yeast Anticancer Drug Screen. Data for the mgt1 strain (AID 153); conditions: S. cerevisiae mgt1 mutant growth inhibition, active compounds read high
In short: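 In the mgt1 strain, test compounds were added and growth inhibition was determined relative to vehicle-treated controls.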

[4] = NCI Yeast Anticancer Drug Screen. Data for the rad50 strain (AID 155);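 note: 0% = growth of vehicle-only cultures of the same strain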; conditions: S. cerevisiae rad50 strain growth inhibition, active compounds read high
In short: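 Growth of the mutant yeast was measured after compound exposure and referenced to vehicle-treated cultures.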

[5] = NCI Yeast Anticancer Drug Screen. Data for the mec2-1 strain (AID 157); conditions: S. cerevisiae mec2-1 strain, active compounds read high
In short: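 Each compound was tested on mec2-1 yeast, a strain altered in DNA damage repair or cell cycle control. Growth inhibition is reported relative to vehicle.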

[6] = NCI Yeast Anticancer Drug Screen. Data for the rad14 strain (AID 159);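 note: 0% = growth of vehicle-treated control cultures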; conditions: S. cerevisiae rad14 strain growth inhibition, active compounds read high
In short: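 Here, inhibition of yeast growth was measured after compound exposure, using a strain with a genetic defect in DNA damage repair and vehicle-treated cultures as the reference.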

[7] = NCI Yeast Anticancer Drug Screen. Data for the sgs1 mgt1 strain (AID 161);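 note: 0% = growth of cultures given vehicle only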; conditions: S. cerevisiae sgs1 mgt1 strain, active compounds read high
In short: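 Mutant yeast exposed to compound; growth scored against vehicle-only wells.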

[8] = NCI Yeast Anticancer Drug Screen. Data for the CLN2oe strain (AID 163);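 note: 0% = growth of vehicle-only control cultures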; conditions: S. cerevisiae CLN2oe strain, active compounds read high
In short: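 First, the altered yeast strain was treated with each compound; second, its growth was measured; finally, inhibition was derived by comparison with vehicle controls.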

[9] = NCI Yeast Anticancer Drug Screen. Data for the cln2 rad14 strain (AID 165);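 note: 0% = growth equal to vehicle treated cultures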; conditions: S. cerevisiae cln2 rad14 strain, active compounds read high
In short: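 Test compounds were added to cln2 rad14 yeast cultures; inhibition of growth was then determined by comparison with vehicle treatment.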

[10] = NCI Yeast Anticancer Drug Screen. Data for the bub3 strain (AID 167); conditions: S. cerevisiae bub3 mutant strain, active compounds read high
In short: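 Whole-cell yeast assay. The mutant strain was incubated with compounds, and growth inhibition was determined by comparison with vehicle-treated cells.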

[11] = NCI Yeast Anticancer Drug Screen. Data for the mlh1 strain (AID 171);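 note: 0% = growth of vehicle-treated control cultures of the same strain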; conditions: S. cerevisiae mlh1 strain growth inhibition, active compounds read high
In short: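 Inhibition values reflect reduced yeast growth in the presence of compound, referenced to vehicle controls, using a strain chosen for its alteration in DNA repair or cell cycle control.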

[12] = NCI Yeast Anticancer Drug Screen. Data for the sgs1 strain (AID 173);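 note: 0% = growth of vehicle-only control cultures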; conditions: S. cerevisiae sgs1 mutant, active compounds read high
In short: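 Vehicle-treated cultures served as reference for growth inhibition of a yeast strain altered in DNA damage repair or cell cycle control after compound exposure.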

[13] = NCI Yeast Anticancer Drug Screen. Data for the mlh1 rad18 strain (AID 175); conditions: S. cerevisiae mlh1 rad18 strain growth inhibition, active compounds read high
In short: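 Inhibition values reflect reduced growth of mutant yeast versus vehicle-treated controls following compound exposure; the mutations affect DNA damage repair.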

[14] = NCI Yeast Anticancer Drug Screen. Data for the rad18 strain (AID 177); conditions: S. cerevisiae rad18 mutant growth inhibition, active compounds read high
In short: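 Steps: expose repair-mutant yeast to compound; measure growth; express as inhibition relative to vehicle control.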

[15] = NCI Yeast Anticancer Drug Screen. Data for the wt1 strain (AID 149);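 note: 0% = growth of vehicle-treated wt1 cultures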; conditions: S. cerevisiae wt1 strain (SPY 50644) growth inhibition, active compounds read high
In short: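 Measured: growth of wt1 yeast under compound versus vehicle treatment, reported as inhibition.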

[16] = NCI Yeast Anticancer Drug Screen. Data for the wt2 strain (AID 169);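 note: 0% = growth of vehicle-treated yeast cultures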; conditions: S. cerevisiae wt2 strain growth inhibition, active compounds read high
In short: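 The panel's yeast strains carry defined changes in DNA repair or cell cycle genes. Each strain is grown with compound, and growth loss is scored relative to vehicle.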

[17] = at 5.0 µM (retest, dose inferred, filed as 0.5)
[18] = at 50.0 µM (retest, dose inferred, filed as 5.0)

Measured: growth inhibition

O=C(NCCCNCCCNC(=O)c1cc(-c2ccccc2)nc2ccccc12)c1cc(-c2ccccc2)nc2ccccc12
inactive: [1]; at 1.2 µM -4% | [1]; at 3.7 µM -2% | [1]; at 11.0 µM -4% | [1]; at 33.0 µM 6% | [1]; at 100.0 µM 11% | [2]; at 1.2 µM -1% | [2]; at 3.7 µM 5% | [2]; at 11.0 µM 14% | [2]; at 33.0 µM 24% | [2]; at 100.0 µM 19% | [3]; at 1.2 µM -2% | [3]; at 3.7 µM -1% | [3]; at 11.0 µM -3% | [3]; at 33.0 µM 20% | [3]; at 100.0 µM 61% | [4]; at 1.2 µM -3% | [4]; at 3.7 µM -2% | [4]; [17] -13% | [4]; at 11.0 µM -4% | [4]; at 33.0 µM 27% | [4]; [18] 54% | [4]; at 50.0 µM 37.3% | [4]; at 100.0 µM 51% | [5]; at 1.2 µM -2% | [5]; at 3.7 µM -4% | [5]; [17] -11% | [5]; at 11.0 µM -5% | [5]; at 33.0 µM 10% | [5]; [18] 19% | [5]; at 50.0 µM 37.7% | [5]; at 100.0 µM 47% | [6]; at 1.2 µM -1% | [6]; at 3.7 µM -1% | [6]; at 11.0 µM 4% | [6]; at 33.0 µM 58% | [7]; [17] 0% | [7]; [18] -8% | [7]; at 50.0 µM 56.2% | [8]; at 1.2 µM -3% | [8]; at 3.7 µM -1% | [8]; at 11.0 µM -4% | [8]; at 33.0 µM 14% | [8]; at 100.0 µM 24% | [9]; [17] 40% | [9]; [18] 42% | [9]; at 50.0 µM 37.8% | [10]; at 1.2 µM -3% | [10]; at 3.7 µM -1% | [10]; [17] 3% | [10]; at 11.0 µM -1% | [10]; at 33.0 µM 11% | [10]; [18] 58% | [10]; at 50.0 µM 64.1% | [10]; at 100.0 µM 44% | [11]; at 1.2 µM -4% | [11]; at 3.7 µM -1% | [11]; at 11.0 µM -1% | [11]; at 33.0 µM 16% | [11]; at 100.0 µM 46% | [12]; at 1.2 µM -3% | [12]; at 3.7 µM -2% | [12]; at 11.0 µM -1% | [12]; at 33.0 µM 7% | [12]; at 100.0 µM 11% | [13]; [17] 17% | [14]; at 1.2 µM -4% | [14]; at 3.7 µM -3% | [14]; at 11.0 µM -4% | [14]; at 33.0 µM 13% | [14]; at 100.0 µM 34%
active: [6]; at 100.0 µM 82% | [13]; [18] 78% | [13]; at 50.0 µM 89.4%

CCCCCCCCCCCCCCC(C(=O)[O-])[n+]1ccccc1 (stereo not drawn)
inactive: [15]; at 1.2 µM -1% | [15]; at 3.7 µM -3% | [15]; at 11.0 µM -4% | [15]; at 33.0 µM -6% | [15]; at 100.0 µM 6% | [2]; at 1.2 µM 0% | [2]; at 3.7 µM 4% | [2]; at 11.0 µM 4% | [2]; at 33.0 µM 3% | [2]; at 100.0 µM 39% | [3]; at 1.2 µM 2% | [3]; at 3.7 µM -4% | [3]; at 11.0 µM 2% | [3]; at 33.0 µM -2% | [4]; at 1.2 µM 3% | [4]; at 3.7 µM 9% | [4]; [17] 9% | [4]; at 11.0 µM 3% | [4]; at 33.0 µM 4% | [4]; [18] 20% | [6]; at 1.2 µM -2% | [6]; at 3.7 µM 13% | [6]; at 11.0 µM 0% | [6]; at 33.0 µM 2% | [7]; [17] 12% | [7]; [18] 45% | [8]; at 1.2 µM 3% | [8]; at 3.7 µM 3% | [8]; at 11.0 µM 3% | [8]; at 33.0 µM -2% | [8]; at 100.0 µM 26% | [9]; [17] 8% | [9]; [18] 26% | [10]; at 1.2 µM 2% | [10]; at 3.7 µM -27% | [10]; [17] 5% | [10]; at 11.0 µM 0% | [10]; at 33.0 µM -8% | [16]; at 1.2 µM 0% | [16]; at 3.7 µM 0% | [16]; at 11.0 µM -1% | [16]; at 33.0 µM 7% | [11]; at 1.2 µM 0% | [11]; at 3.7 µM -3% | [11]; at 11.0 µM -12% | [11]; at 33.0 µM -18% | [12]; at 1.2 µM 0% | [12]; at 3.7 µM -3% | [12]; at 11.0 µM -2% | [12]; at 33.0 µM 13% | [13]; [17] -15% | [13]; [18] 51% | [14]; at 1.2 µM 3% | [14]; at 3.7 µM 8% | [14]; at 11.0 µM 24%
active: [3]; at 100.0 µM 95% | [4]; at 50.0 µM 98.5% | [4]; at 100.0 µM 97% | [6]; at 100.0 µM 90% | [7]; at 50.0 µM 98.8% | [9]; at 50.0 µM 95.8% | [10]; [18] 91% | [10]; at 50.0 µM 97.3% | [10]; at 100.0 µM 85% | [16]; at 100.0 µM 83% | [11]; at 100.0 µM 99% | [12]; at 100.0 µM 95% | [13]; at 50.0 µM 98% | [14]; at 33.0 µM 81% | [14]; at 100.0 µM 97%
